Bioassay records from PubChem BioAssay.
This is a sample that favours compounds with a hit; in the whole collection about 3% have one here.
12-LOX inh: blocks human arachidonate 12S-lipoxygenase | AID 1671190 | 580,000 tested, 1.1% active | P18054 | Potency, µM (titrated, usually from 108 µM), without a hit: at the top dose activity change, negative = inhibition, usual class: inhibitors | purified 12hLO, xylenol orange hydroperoxide absorbance
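Purified human 12hLO (150 nM final) in 25 mM Hepes, 0.01% Triton X-100, pH 7.0 was preincubated 15 min at room temperature with compound. Then 40 uM arachidonic acid was added, 30 min. Hydroperoxide was read by Fe-XO absorbance ratio 573/405 nm.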
PLK1 PBD inh: inhibitors of human PLK1 polo-box domain binding; P53350; Plk1 PBD binding of FITC phosphopeptide, fluorescence polarization; Potency, µM, for inactives: max response, negative = inhibition, most hits filed as inhibitors; 360,000 tested, 2.8% active; AID 720504; note: series mostly up to about 57 µM; nearly all actives have a fitted effect of over 65% in size
VDR inh: inhibitors of human vitamin D receptor; AID 504847; VDR-SRC2-3 peptide fluorescence polarization, 2 h; Potency, µM, inactives show max response, negative = inhibition, hits mostly inhibitors; 400,000 tested, 0.93% active
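Two reagent solutions held at 4 deg C in the dark were dispensed, compounds pinned at 23 nl, and the mixture incubated 2 h at room temperature. Read-out: fluorescence polarization of VDR–SRC2-3 peptide binding.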
KAT2A inh: blocks human GCN5L2 histone acetyltransferase; Q92830; GCN5L2 HAT assay, ThioGlo1 CoA-SH fluorescence; Potency, µM (series often up to 58.9 µM), for inactives: top-dose activity change, negative = inhibition, usual class: inhibitors; 390,000 tested, 0.21% active
Target sequence (Q92830 whole entry, looked up): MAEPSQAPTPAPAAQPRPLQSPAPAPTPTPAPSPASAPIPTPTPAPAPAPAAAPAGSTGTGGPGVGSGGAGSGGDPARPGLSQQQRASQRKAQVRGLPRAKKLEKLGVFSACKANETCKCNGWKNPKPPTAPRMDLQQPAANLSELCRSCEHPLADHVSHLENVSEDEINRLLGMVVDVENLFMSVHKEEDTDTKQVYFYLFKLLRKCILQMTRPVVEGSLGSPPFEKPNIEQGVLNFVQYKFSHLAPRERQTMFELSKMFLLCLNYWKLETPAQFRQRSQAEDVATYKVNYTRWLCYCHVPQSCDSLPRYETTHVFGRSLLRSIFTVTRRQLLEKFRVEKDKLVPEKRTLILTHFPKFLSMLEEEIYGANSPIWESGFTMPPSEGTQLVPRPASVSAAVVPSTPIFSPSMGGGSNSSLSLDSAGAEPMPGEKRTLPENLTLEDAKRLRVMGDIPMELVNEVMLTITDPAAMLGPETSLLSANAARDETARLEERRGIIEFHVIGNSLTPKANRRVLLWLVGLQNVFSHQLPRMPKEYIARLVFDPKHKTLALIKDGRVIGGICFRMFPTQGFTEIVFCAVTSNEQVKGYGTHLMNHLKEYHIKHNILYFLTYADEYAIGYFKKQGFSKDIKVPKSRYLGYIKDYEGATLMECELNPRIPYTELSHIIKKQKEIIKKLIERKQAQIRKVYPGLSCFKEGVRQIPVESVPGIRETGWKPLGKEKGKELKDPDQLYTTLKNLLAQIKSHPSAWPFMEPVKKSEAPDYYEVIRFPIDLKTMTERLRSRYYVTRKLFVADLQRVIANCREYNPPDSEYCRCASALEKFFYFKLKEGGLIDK
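Compounds, pin-transferred from DMSO stocks, meet 20nM GCN5L2 for 15 min before the reaction begins with H3(1-25) peptide (75uM) and acetyl-CoA (70uM). Thiol-reactive ThioGlo1 reports CoA release over 20 min at room temperature.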
* hit, by the source's call; ! = not active in a repeat; [ ] = dose if it differs, or a comment. Calls come from the whole dose curve; as a rule, active = well fitted curve in the direction sought with a large enough effect; inconclusive = small, poorly fitted or top-dose-only effect, or another doubt; inactive = no such curve, though single readings can be large; an effect the other way counts as inactive or inconclusive. % is set by controls: 0 for no effect and ±100 for the full control effect; potency is the fitted concentration of half-maximal effect.

`Cc1ccc(-c2ccc3nnc(CNC(=O)c4cccc(C(F)(F)F)c4)n3n2)cc1` gave 12-LOX inh 36%.
For COc1cccc2c(Nc3ccccc3O)cc(C)nc12 the results were 12-LOX inh 0%.
CCN1/C(=C/c2ccc3cccc(C)c3[n+]2CC)Sc2ccccc21 was read as 12-LOX inh 7.9µM*, PLK1 PBD inh 12%, VDR inh -3% and KAT2A inh inconclusive.
O=C(/C=C/c1ccccc1)c1ccccn1 was read as 12-LOX inh 0%, PLK1 PBD inh -14%, VDR inh 40µM* and KAT2A inh -3%.
Screening O=C(c1nn2c(C(F)(F)F)cc(-c3ccccc3)nc2c1Cl)N1CCOCC1 returned 12-LOX inh -1%, PLK1 PBD inh -11%, VDR inh 1% and KAT2A inh -3%.
For CC(C)N(C(=O)[C@H]1C[C@H](CC(=O)NC(C)(C)C)C(=O)N2CCc3c([nH]c4cc(-c5ccco5)ccc34)[C@]12C)C(C)C the results were 12-LOX inh inconclusive, PLK1 PBD inh 21µM*, VDR inh inconclusive and KAT2A inh -7%.
Screening COC(=O)c1ccccc1NC(=S)NC(=O)c1cccc2ccccc12 returned 12-LOX inh 32µM*, PLK1 PBD inh 6.7µM*, VDR inh inconclusive and KAT2A inh 0%.
Screening CCOC(=O)c1cccc(NC(=O)CCc2nnc3ccc(N4CCN(C)CC4)nn23)c1 returned 12-LOX inh 14%, PLK1 PBD inh 24µM*, VDR inh -12% and KAT2A inh -17%.
Screening CNC(=O)CCn1nc(-c2ccc(C)cc2)c2ccccc2c1=O returned PLK1 PBD inh 3%, VDR inh -21% and KAT2A inh 1%.
Screening S=C(NCCc1ccccc1)N1CCC2CC1c1cc(-c3ccc4c(c3)OCO4)ccc12 (stereo not drawn) returned 12-LOX inh 28µM* and PLK1 PBD inh 1%.
CCCCC1Cc2[nH]c(=S)[nH]c(=O)c2C(c2cccc3ccccc23)O1 (stereo not drawn) was read as 12-LOX inh 13µM* and PLK1 PBD inh -8%.
For COc1ccccc1CN1CCCC(CN(CCN(C)C)C(=O)c2cccnc2)C1 (stereo not drawn) the results were 12-LOX inh 3%.
Screening CC(NC(=O)[C@@H](C)NC(=O)[C@@H]1Cc2ccccc2CN1C(=O)OC(C)(C)C)c1ccccc1 (stereo partly drawn) returned 12-LOX inh -5%, PLK1 PBD inh -2%, VDR inh -5% and KAT2A inh 3%.
Screening Cc1c(C(=O)N2CCCCC2)c(S(=O)(=O)NCc2ccc(Cl)cc2)c(C)n1C returned 12-LOX inh 0%, PLK1 PBD inh 24µM*, VDR inh inconclusive and KAT2A inh 0%.
`CNC(=O)c1cc(=O)n(CC(=O)Nc2cccc(C#N)c2)c2ccccc12` gave 12-LOX inh 6%.
For CCCCCC(CC(=O)O)C(=O)O (stereo not drawn) the results were VDR inh -3% and KAT2A inh 5%.
`CC1CCCN(c2ccc(C(=O)O)cc2NS(=O)(=O)c2ccc(Br)s2)C1` (stereo not drawn) gave 12-LOX inh 5.6µM*.
`CCC(C)NC(=O)c1ccccc1-c1ncc(-c2ccccc2F)o1` (stereo not drawn) gave 12-LOX inh 5%.
CC(C)C[C@@H]1N[C@H](C(=O)NCCN(C)C)Cc2cn(Cc3ccncc3)c3cccc1c23 was read as 12-LOX inh 76%[176 µM].
`O=C(NCCS(=O)(=O)c1ccc(Cl)cc1)c1ccc(F)cc1` gave 12-LOX inh 4%, PLK1 PBD inh 21µM*, VDR inh inconclusive and KAT2A inh -1%.
`CCCCN(C)C(=O)c1cccc2c(C)c(C)[nH]c12` gave 12-LOX inh -36%.
Screening O=C(CNC(=O)c1ccccc1Cl)NCC(c1cccs1)N1CCOCC1 (stereo not drawn) returned 12-LOX inh -3%, PLK1 PBD inh 0%, VDR inh -3% and KAT2A inh 0%.
Cc1cc2cc(CNC(=S)Nc3cccc(Br)c3)ccc2[nH]1 was read as 12-LOX inh 28µM*.
Screening CC(NC(=O)Cc1cccc2cccnc12)c1ccccc1 (stereo not drawn) returned 12-LOX inh -1%.
Screening O=C(COc1ccc(F)cc1)N1CCC2(CC1)NC(=O)N(c1ccccc1Cl)N2 returned 12-LOX inh 1.4µM*.
C=C(C)CNC(=S)NN=C1c2ccccc2-c2ccccc21 was read as PLK1 PBD inh 0%, VDR inh 0% and KAT2A inh -5%.
Screening COc1ccccc1CC(=O)N1CCC2(CC1)NC(=O)N(c1cccc(F)c1)N2 returned 12-LOX inh 1.8µM*.
COc1nccnc1NS(=O)(=O)c1ccc(NC(=S)NC(=O)/C=C/c2ccccc2)cc1 was read as 12-LOX inh -16%, PLK1 PBD inh 30µM*, VDR inh inconclusive and KAT2A inh -2%.
For O=C1/C(=C/c2ccccc2[N+](=O)[O-])COc2ccccc21 the results were 12-LOX inh -10%, PLK1 PBD inh inconclusive, VDR inh 22µM* and KAT2A inh -5%.
Screening O=C(OCc1ccccc1)c1ccc2nccnc2c1 returned 12-LOX inh 31%.
Screening CCOc1ccccc1N1CCN(S(=O)(=O)c2cc(C)ccc2OC)CC1 returned 12-LOX inh -13%, PLK1 PBD inh 5%, VDR inh -6% and KAT2A inh -8%.
`Nc1cc(S(=O)(=O)Nc2ccc(Cl)cc2)ccc1N1CCOCC1` gave 12-LOX inh 45µM*, PLK1 PBD inh 5.3µM*, VDR inh inconclusive and KAT2A inh -11%.
For COc1ccc2nc(Nc3nc(C)c(Cc4ccc(Cl)cc4)c(=O)[nH]3)nc(C)c2c1 the results were 12-LOX inh 15%.
Screening OC1CCC(NCc2ccc(-c3cnc4c(OCc5ccccc5)nccn34)cc2)CC1 (stereo not drawn) returned 12-LOX inh -1%[176 µM].
`CN(C)C(=O)c1ccc(-c2nccc(-n3ccnc3)n2)cc1` gave 12-LOX inh 22µM*, VDR inh 2% and KAT2A inh -6%.
For Cc1nnc(SCC(=O)c2c[nH]c3ccccc23)s1 the results were 12-LOX inh -18%.
For COc1ccc(CN2CCN(Cc3cccc(OC)c3OC)CC2)cc1 the results were 12-LOX inh 0.45µM*.
